From PubChem BioAssay (NCI)
This is part of a sample that, as a whole, favours compounds with a hit. Of some 83,000 tested, about 20% had one in any assay.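 How to read the values: 0–100, growth inhibition (40 = 60% inhibited); 0, no net growth; -100 to 0, cell death (-40 = 40% of starting cells died; -100 = all dead).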 Activity calls are given as the source filed them. The calls were made as follows: active = growth percent below 10; inactive = the rest.

What was measured:
Experiment in all cases: NCI-60 one-dose screen, 48 h (100 = growth as untreated, 0 = no growth, -100 = all killed)
Conditions in all cases: 10 µM unless noted
HCT-15 colon = test system: HCT-15 colon
HT29 colon = test system: HT29 colon
SNB-75 CNS = test system: SNB-75 CNS
SNB-19 CNS = test system: SNB-19 CNS
U251 CNS = test system: U251 CNS
PC-3 prostate = test system: PC-3 prostate
SK-MEL-5 melanoma = test system: SK-MEL-5 melanoma
UACC-62 melanoma = test system: UACC-62 melanoma
LOX IMVI melanoma = test system: LOX IMVI melanoma
SK-MEL-28 melanoma = test system: SK-MEL-28 melanoma
SK-MEL-2 melanoma = test system: SK-MEL-2 melanoma
SN12C renal = test system: SN12C renal
UO-31 renal = test system: UO-31 renal
TK-10 renal = test system: TK-10 renal
ACHN renal = test system: ACHN renal
A498 renal = test system: A498 renal
CCRF-CEM leukemia = test system: CCRF-CEM leukemia
MOLT-4 leukemia = test system: MOLT-4 leukemia
EKVX NSCLC = test system: EKVX NSCLC
CAKI-1 renal = test system: CAKI-1 renal

Measured: growth

OCC12CCCC(CO)(COC1)C2O (stereo unspecified)
active: CCRF-CEM leukemia -57.2%
inactive: HCT-15 colon 106% | HT29 colon 105% | SNB-75 CNS 96.4% | SNB-19 CNS 116% | U251 CNS 99.2% | PC-3 prostate 99.7% | SK-MEL-5 melanoma 99.8% | UACC-62 melanoma 107% | LOX IMVI melanoma 98.6% | SK-MEL-28 melanoma 107% | SK-MEL-2 melanoma 117% | SN12C renal 101% | UO-31 renal 91.1% | TK-10 renal 113% | ACHN renal 103% | A498 renal 97.9% | MOLT-4 leukemia 126%

C[N+](C)(CCCCCC[N+](C)(C)C1c2ccccc2-c2ccccc21)C1c2ccccc2-c2ccccc21
inactive: HCT-15 colon 105% | HT29 colon 110% | SNB-75 CNS 95% | SNB-19 CNS 105% | U251 CNS 96.4% | PC-3 prostate 98.2% | SK-MEL-5 melanoma 111% | UACC-62 melanoma 108% | LOX IMVI melanoma 104% | SK-MEL-28 melanoma 111% | SK-MEL-2 melanoma 95.8% | SN12C renal 108% | UO-31 renal 89% | TK-10 renal 112% | ACHN renal 106% | CCRF-CEM leukemia 106% | MOLT-4 leukemia 90.1%

C#CCn1c2c(c3ccccc31)C[C@]1(C)[C@H]3CC[C@@H]4[C@@H]5C(=CCC[C@H]5C(=C)C)CC[C@@]4(C)[C@]3(C)CC[C@H]1C2(C)C
inactive: HCT-15 colon 104% | HT29 colon 104% | SNB-75 CNS 90.3% | SNB-19 CNS 100% | U251 CNS 106% | PC-3 prostate 97.3% | SK-MEL-5 melanoma 100% | UACC-62 melanoma 95.2% | SK-MEL-28 melanoma 106% | SK-MEL-2 melanoma 104% | EKVX NSCLC 99.2% | SN12C renal 95.6% | UO-31 renal 77.1% | TK-10 renal 122% | ACHN renal 99.2% | CAKI-1 renal 80.1% | A498 renal 111% | CCRF-CEM leukemia 114% | MOLT-4 leukemia 99.9%

Nc1c(C(=O)Nc2cccc(Cl)c2)sc2ncc(Cl)cc12
inactive: HCT-15 colon 80.7% | HT29 colon 90.3% | SNB-75 CNS 59.6% | SNB-19 CNS 105% | U251 CNS 10.6% | PC-3 prostate 95.7% | SK-MEL-5 melanoma 94.3% | UACC-62 melanoma 95.5% | LOX IMVI melanoma 44.8% | SK-MEL-28 melanoma 91.7% | SN12C renal 79.3% | UO-31 renal 80.5% | TK-10 renal 118% | ACHN renal 23.9% | CAKI-1 renal 82.6% | A498 renal 103% | MOLT-4 leukemia 75.8%

O=C1C=C(C(O)c2ccc(O)cc2)C(=O)c2ccccc21 (stereo unspecified)
inactive: HCT-15 colon 94.9% | HT29 colon 115% | SNB-75 CNS 102% | SNB-19 CNS 110% | U251 CNS 95.1% | PC-3 prostate 99.5% | SK-MEL-5 melanoma 96.5% | UACC-62 melanoma 101% | LOX IMVI melanoma 83.7% | SK-MEL-28 melanoma 120% | SK-MEL-2 melanoma 109% | SN12C renal 107% | UO-31 renal 69.2% | TK-10 renal 103% | ACHN renal 92.7% | A498 renal 104% | MOLT-4 leukemia 84.8%

C/C(=N/NC(N)=S)C(=O)O
inactive: HCT-15 colon 82.9% | HT29 colon 56.5% | SNB-75 CNS 95.3% | SNB-19 CNS 98.4% | U251 CNS 73.9% | PC-3 prostate 72.8% | SK-MEL-5 melanoma 102% | UACC-62 melanoma 99.9% | LOX IMVI melanoma 74.9% | SK-MEL-28 melanoma 103% | SK-MEL-2 melanoma 118% | SN12C renal 80.6% | UO-31 renal 73.6% | TK-10 renal 119% | ACHN renal 91.7% | A498 renal 110% | MOLT-4 leukemia 27.7%

O=C(/C=C/c1cccc(O)c1)c1ccccc1O
inactive: HCT-15 colon 92.9% | HT29 colon 87.7% | SNB-75 CNS 72% | SNB-19 CNS 90.1% | U251 CNS 77% | PC-3 prostate 83.8% | SK-MEL-5 melanoma 92.3% | UACC-62 melanoma 87.4% | SK-MEL-28 melanoma 98.2% | SK-MEL-2 melanoma 84.1% | EKVX NSCLC 86.9% | SN12C renal 83.7% | UO-31 renal 73.9% | TK-10 renal 121% | ACHN renal 86.9% | CAKI-1 renal 50.4% | A498 renal 106% | CCRF-CEM leukemia 47.1% | MOLT-4 leukemia 66.9%

N#Cc1c(-c2ccc(O)cc2)c2c(N)nn(-c3ccccc3)c2[nH]c1=O
inactive: HCT-15 colon 109% | HT29 colon 111% | SNB-75 CNS 104% | SNB-19 CNS 99.8% | U251 CNS 103% | PC-3 prostate 102% | SK-MEL-5 melanoma 98% | UACC-62 melanoma 96% | SK-MEL-28 melanoma 109% | SK-MEL-2 melanoma 103% | EKVX NSCLC 101% | SN12C renal 104% | UO-31 renal 71.8% | TK-10 renal 137% | ACHN renal 100% | CAKI-1 renal 97.1% | A498 renal 108% | CCRF-CEM leukemia 110% | MOLT-4 leukemia 98.1%

C=C(C)[C@@H]1CC[C@]2(C)[C@H](CC=C3[C@@H]4CC(C)(C)CC[C@]4(C=O)CC[C@]32C)[C@@]1(C)CCCN
active: HT29 colon 7.12%
inactive: HCT-15 colon 42.1% | SNB-75 CNS 87.8% | SNB-19 CNS 89.1% | U251 CNS 69.6% | PC-3 prostate 47.5% | SK-MEL-5 melanoma 83% | UACC-62 melanoma 87.8% | SK-MEL-28 melanoma 89.4% | SK-MEL-2 melanoma 109% | EKVX NSCLC 94.5% | SN12C renal 66.7% | UO-31 renal 44.6% | TK-10 renal 81.4% | ACHN renal 88.4% | CAKI-1 renal 61.1% | A498 renal 97% | CCRF-CEM leukemia 52.9% | MOLT-4 leukemia 35.5%

[B-][N+](CC)(CC)c1ccccc1
inactive: HCT-15 colon 100% | HT29 colon 107% | SNB-75 CNS 84.1% | SNB-19 CNS 105% | U251 CNS 99% | PC-3 prostate 99.4% | SK-MEL-5 melanoma 104% | UACC-62 melanoma 111% | LOX IMVI melanoma 109% | SK-MEL-28 melanoma 99.7% | SK-MEL-2 melanoma 113% | SN12C renal 108% | UO-31 renal 83.8% | TK-10 renal 110% | ACHN renal 95.1% | A498 renal 108% | MOLT-4 leukemia 95.2%
active: CCRF-CEM leukemia -12.5%

Cc1[c-]onc1C.Cc1[c-]onc1C.[Ag].[Ag].[NH-]S(=O)(=O)c1ccc(N=Nc2cc(N=Nc3ccc(S([NH-])(=O)=O)cc3)c3c(NC(=O)C(Cl)Cl)cccc3c2OC(=O)C(Cl)Cl)cc1
inactive: HCT-15 colon 84.1% | HT29 colon 78.3% | SNB-75 CNS 44.8% | SNB-19 CNS 86.6% | U251 CNS 82.7% | PC-3 prostate 47.1% | SK-MEL-5 melanoma 24.2% | UACC-62 melanoma 85.9% | LOX IMVI melanoma 81.4% | SK-MEL-28 melanoma 86.4% | SN12C renal 94.1% | UO-31 renal 71.4% | TK-10 renal 133% | ACHN renal 58% | CAKI-1 renal 68.5% | A498 renal 98.6% | CCRF-CEM leukemia 11% | MOLT-4 leukemia 81.8%

NC(Cc1ccc(O)cc1)C(=O)N/N=C/c1ccccc1O (stereo unspecified)
inactive: HCT-15 colon 96.8% | HT29 colon 101% | SNB-75 CNS 92.7% | SNB-19 CNS 110% | U251 CNS 96.9% | PC-3 prostate 89.3% | SK-MEL-5 melanoma 103% | UACC-62 melanoma 113% | LOX IMVI melanoma 92.6% | SK-MEL-28 melanoma 106% | SN12C renal 114% | UO-31 renal 74.6% | TK-10 renal 98% | ACHN renal 116% | CAKI-1 renal 107% | A498 renal 103% | CCRF-CEM leukemia 81.2% | MOLT-4 leukemia 75.6%

COC(=O)c1cc(=O)nc(N/N=C/c2ccc(C)cc2)s1
inactive: HCT-15 colon 86.2% | HT29 colon 104% | SNB-75 CNS 91.7% | SNB-19 CNS 109% | U251 CNS 107% | PC-3 prostate 91.2% | SK-MEL-5 melanoma 98.9% | UACC-62 melanoma 115% | LOX IMVI melanoma 109% | SK-MEL-28 melanoma 104% | SN12C renal 110% | UO-31 renal 86.4% | TK-10 renal 104% | ACHN renal 107% | CAKI-1 renal 102% | A498 renal 104% | CCRF-CEM leukemia 93% | MOLT-4 leukemia 92.6%

C=C(C)[C@@H]1CC[C@]2(C)[C@H](CC=C3[C@@H]4CC(C)(C)CC[C@]4(C(=O)OC)CC[C@]32C)[C@@]1(C)CC/C(N)=N/O
active: U251 CNS -81.8% | SK-MEL-5 melanoma -19.9% | MOLT-4 leukemia 6.47%
inactive: HCT-15 colon 18.5% | HT29 colon 24.3% | SNB-75 CNS 101% | SNB-19 CNS 67.9% | PC-3 prostate 26.6% | UACC-62 melanoma 58.6% | SK-MEL-28 melanoma 60.9% | SK-MEL-2 melanoma 46.6% | EKVX NSCLC 25.2% | SN12C renal 36.4% | UO-31 renal 40.3% | TK-10 renal 67.9% | ACHN renal 43.8% | CAKI-1 renal 37% | A498 renal 77.7% | CCRF-CEM leukemia 37.3%

Cc1ccc(-c2ccc(Nc3ccccc3)nn2)cc1S(N)(=O)=O
inactive: HCT-15 colon 65.9% | HT29 colon 70.9% | SNB-75 CNS 87.1% | SNB-19 CNS 106% | U251 CNS 93.7% | PC-3 prostate 93.8% | SK-MEL-5 melanoma 89.3% | UACC-62 melanoma 89% | LOX IMVI melanoma 73.7% | SK-MEL-28 melanoma 89.1% | SN12C renal 90.1% | UO-31 renal 107% | TK-10 renal 142% | ACHN renal 91.6% | CAKI-1 renal 80.9% | A498 renal 89.2% | MOLT-4 leukemia 62.2%

COc1ccc(/C(=C\c2ccc3c(c2)OCO3)C(=O)Nc2nc3ccccc3s2)cc1OC
active: UO-31 renal -6.51%
inactive: HCT-15 colon 90.1% | HT29 colon 90.3% | SNB-75 CNS 94.3% | SNB-19 CNS 101% | U251 CNS 97.9% | PC-3 prostate 92.1% | SK-MEL-5 melanoma 101% | UACC-62 melanoma 97.8% | LOX IMVI melanoma 102% | SK-MEL-28 melanoma 106% | SK-MEL-2 melanoma 92.6% | SN12C renal 102% | TK-10 renal 96.6% | ACHN renal 97.7% | CAKI-1 renal 79% | A498 renal 78.8% | MOLT-4 leukemia 74.4%

CN1CCN(c2nc(-c3cccc4ccccc34)nc3sc4c(c23)CCCCCC4)CC1
inactive: HCT-15 colon 91.8% | HT29 colon 71.2% | SNB-75 CNS 49.1% | SNB-19 CNS 91.5% | U251 CNS 66.4% | PC-3 prostate 56.7% | SK-MEL-5 melanoma 85.3% | UACC-62 melanoma 87.6% | LOX IMVI melanoma 95.1% | SK-MEL-28 melanoma 98.1% | SK-MEL-2 melanoma 106% | SN12C renal 75.9% | UO-31 renal 46% | TK-10 renal 113% | ACHN renal 82.7% | A498 renal 94.2% | CCRF-CEM leukemia 75.2% | MOLT-4 leukemia 74%
